Structures are written as SMILES. About 350 (0.49%) of roughly 72,000 compounds were called active. The sample holds actives, similar compounds and a random draw of the others, so the mix is not that of the screen. Values without a mark were called inactive.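 How the source made its calls: active means activity remaining at or below 50% of control, provided the compound also passes the data quality filters; inactive means the rest, including low values that fail the filters.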

In this experiment the target is Ubiquitin carboxyl-terminal hydrolase BAP1 (Homo sapiens) (UniProt Q92560). Description: inhibitors of BAP1 deubiquitinase, primary screen, biochemical, Ub-AMC fluorescence, kinetic (AID 436).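 Further: 100% = DMSO wells rate and 0% = substrate alone blank rate.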 The settings on record: recombinant BAP1, Ub-AMC hydrolysis fluorescence kinetic; at 20 µM; stronger effect = lower value.
Ubiquitin carboxyl-terminal hydrolase BAP1 (Homo sapiens), sequence (Q92560 whole entry, looked up): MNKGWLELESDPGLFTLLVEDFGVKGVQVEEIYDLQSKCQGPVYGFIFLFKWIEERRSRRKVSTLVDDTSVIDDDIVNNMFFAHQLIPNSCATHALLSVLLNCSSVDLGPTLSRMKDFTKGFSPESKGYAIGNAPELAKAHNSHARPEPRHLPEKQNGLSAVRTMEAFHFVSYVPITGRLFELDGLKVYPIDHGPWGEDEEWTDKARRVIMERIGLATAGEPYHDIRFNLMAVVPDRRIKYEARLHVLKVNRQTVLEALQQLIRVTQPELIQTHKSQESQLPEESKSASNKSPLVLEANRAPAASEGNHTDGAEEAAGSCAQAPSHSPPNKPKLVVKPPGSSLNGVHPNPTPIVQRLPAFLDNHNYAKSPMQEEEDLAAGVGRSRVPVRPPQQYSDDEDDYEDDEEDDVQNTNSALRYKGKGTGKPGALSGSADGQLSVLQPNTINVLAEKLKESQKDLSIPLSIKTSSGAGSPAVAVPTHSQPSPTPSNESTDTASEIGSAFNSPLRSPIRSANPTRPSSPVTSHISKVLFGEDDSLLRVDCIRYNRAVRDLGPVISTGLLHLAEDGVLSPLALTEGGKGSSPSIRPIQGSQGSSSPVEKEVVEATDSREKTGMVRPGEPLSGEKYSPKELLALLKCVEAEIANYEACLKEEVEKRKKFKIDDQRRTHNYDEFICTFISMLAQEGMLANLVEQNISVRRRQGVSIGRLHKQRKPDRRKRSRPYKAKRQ
For the compound `Clc1ccc2[nH]c3ccccc3c2c1`, the activity remaining (% of control) is 65%. The same measure for `Cc1c(N=Cc2cc(Br)ccc2O)c(=O)n(-c2ccccc2)n1C`: 106%.

As to `N#CCSc1nc2ccccc2c(=O)n1-c1ccccc1`, the activity remaining (% of control) is 109%.

On to `Cn1c(=O)[nH]c(=O)c2c1nc(N1CCOCC1)n2CCO`, for which the activity remaining (% of control) is 159%.

In the case of `Cc1ccc(S(=O)(=O)N(CC(O)CN2C(=O)NC(C)(C)C2=O)c2cccc([N+](=O)[O-])c2)cc1` (centres undefined), the activity remaining (% of control) is 74.1%. The result for `S=c1[nH]nc(COc2ccccc2)o1` reads 52.5%; that for `CC(C)C(O)(c1ccccc1)c1cc[n+](C)cc1` (centres undefined), 229%; that for `Cc1cc(C)cc(NC(=O)CCN2C(=O)c3ccccc3C2=O)c1`, 49.9%. The result for `CN1C(=O)C(=O)/C(=C(/O)c2ccc(F)cc2)C1c1ccc(F)cc1` (centres undefined) reads 58.4%. Consider `FC(F)(F)c1nnc2sc(-c3ccco3)nn12`, for which the activity remaining (% of control) is 92.7%. As for `CC(C)C(=O)Nc1c2c(nn1-c1ccc(Cl)cc1)CSC2`, the activity remaining (% of control) is 73.6%. The result for `O=c1[nH]c2cc(Cl)ccc2c(-c2ccccc2)c1Sc1ncn[nH]1` reads 98.9%; that for `Cc1ccc2nc(NC(=O)c3ccccc3[N+](=O)[O-])sc2c1`, 91.2%. The same measure for `CC(C)c1ccc2c(c1)c(SC(C)(C)C)c(CC(C)(C)C(=O)O)n2Cc1ccc(Cl)cc1`: 17.2% (active); for `Cc1ccc(S(=O)(=O)CCc2nnc(NC(=O)c3ccc(C(C)(C)C)cc3)s2)cc1`: 50.6%; for `O=C(Nc1nc2ccccc2s1)C1CC(=O)N(c2ccccc2Cl)C1` (centres undefined): 204%. Turning to `COCCc1nnc(NC(=O)c2ccc([N+](=O)[O-])cc2)s1`, the activity remaining (% of control) was 111%. The result for `O=C(Nc1cc2cccc([N+](=O)[O-])c2oc1=O)c1ccccc1[N+](=O)[O-]` reads 61.5%; that for `CC1=C(C(=O)OC(C)C)C(c2ccc(O)c([N+](=O)[O-])c2)C2=C(CCCC2=O)N1` (centres undefined), 90.5%; that for `CCN(CC)c1ccc2cc(-c3nc4ccc(Cl)cc4[nH]3)c(=O)oc2c1`, 278%.

For the compound `O=S(=O)(c1cccc(S(=O)(=O)N2CCC(n3nnc4ccccc43)CC2)c1)N1CCCCC1`, the activity remaining (% of control) was 42.6% (active). The result for `Cc1ccc(S(=O)(=O)N2CCC(N3CCCCCC3)CC2)cc1` reads 79.2%; that for `CCOC(=O)c1c(NC(=O)c2cc3ccccc3oc2=O)sc(C(=O)CC)c1C`, 49.7%; that for `COc1ccc(CCNC(=O)c2cccc([N+](=O)[O-])c2C)cc1`, 86.2%. The result for `CCC(C)(C)n1nnnc1C(c1cccs1)N1CCN(Cc2ccccc2)CC1` (centres undefined) reads 85.8%. As for `CCOC(=O)c1c(N=c2oc3ccccc3cc2C(=O)Nc2ccc(F)cc2)sc(C)c1C`, the activity remaining (% of control) is 63.1%. The same measure for `CCOc1ccc(Nc2cc(C)nc3ncnn23)cc1`: 112%; for `CC(=O)NC12CC3CC(C1)CC(c1ccc([N+](=O)[O-])cc1)(C3)C2`: 70.3%. `Cc1ccc(C=Cc2ccncc2)cc1`: the activity remaining (% of control) is 139%.

On to `CC(C)(C)C(=O)Nc1ccc(C(=O)Nc2nccs2)cc1`, for which the activity remaining (% of control) is 63.4%. With `N#Cc1cccc2c1-c1ccc([N+](=O)[O-])cc1C2=O`, the activity remaining (% of control) was 96.3%. `COc1cc(C(=O)Nc2ccc(Cl)cc2[N+](=O)[O-])cc(OC)c1OC`: the activity remaining (% of control) is 87.7%. The result for `CCOc1ccc(CN(Cc2ccco2)C(c2cccs2)c2nnnn2C(C)(C)C)cc1` (centres undefined) reads 36.6% (active); that for `COc1ccc(NC(=O)c2sc(-c3ccccc3)nc2C)cc1`, 117%; that for `O=C(Nc1ccc(-c2nc3ccccc3o2)cc1)c1ccc(S(=O)(=O)N2CCCCC2)cc1`, 288%. The result for `COc1ccc(N2C(=O)CSC2c2cc(Br)ccc2OC)cc1` (centres undefined) reads 80.4%. As to `Brc1ccc(-c2nc3ccccc3nc2-c2ccccc2)cc1`, the activity remaining (% of control) was 66.2%. The result for `CCC(=O)OCC1OC(n2ccc(=O)[nH]c2=O)CC1OC(=O)CC` (centres undefined) reads 130%. In the case of `CCCOC(=O)c1ccc(NC(=O)c2ccc(OC)cc2)cc1`, the activity remaining (% of control) is 167%. The same measure for `COc1ccc(C(=O)n2nnc3ccccc32)cc1`: 95.3%; for `COc1ccc(C(=O)Nc2c[nH]c(=O)[nH]c2=O)cc1OC`: 54.8%; for `CC(=O)CCN1C(=O)C(=O)c2ccccc21`: 83.2%. For `CCN(CC)S(=O)(=O)c1ccc(C(=O)Nc2nc3c(s2)C(=O)CC(C)(C)C3)cc1`, the activity remaining (% of control) is 55.1%. On to `CC1=C(C(=O)OCc2ccccc2)C(c2ccccc2I)NC(=O)N1C` (centres undefined), for which the activity remaining (% of control) was 104%. The result for `Cc1cccc2cc(CN(Cc3ccc4c(c3)OCO4)Cc3nnnn3C3CCCC3)c(=O)[nH]c12` reads 53.1%; that for `CC(=O)c1cccc(S(=O)(=O)N2CCC(n3nnc4cc(F)ccc43)CC2)c1`, 84.8%.

With `CC(C)(C)C(O)Cn1c(=N)n(Cc2ccc(Cl)cc2)c2ccccc21` (centres undefined), the activity remaining (% of control) was 201%. The same measure for `CCOC(=O)c1sc(NC(=O)C(CC)Sc2nccn2C)nc1C` (centres undefined): 90.3%; for `Cc1ccc2cccc(NC(=O)C34CC5CC(CC(C5)C3)C4)c2n1`: 149%.

Turning to `Cc1c(Cc2ccccc2)c(=O)oc2c(C)c(OC(C)C)ccc12`, the activity remaining (% of control) was 64.3%. The result for `Fc1ccc2nc(N3CCCCC3)sc2c1` reads 108%. The result for `O=c1oc2ccccc2cc1-c1nnc(-c2ccccc2)o1` reads 380%; that for `COc1ccc(Cn2c(NCCO)nc3c2c(=O)n(C)c(=O)n3C)cc1`, 103%; that for `Cc1cccc2cc(CN(Cc3cccs3)C(c3nnnn3C3CCCC3)C(C)C)c(=O)[nH]c12` (centres undefined), 57.3%. The same measure for `C=CCn1c2ccccc2c2nnc(SC(CC)C(=O)Nc3nc(C)c(C(=O)OCC)s3)nc21` (centres undefined): 42% (active); for `O=[N+]([O-])c1ccc(C=Nc2nc3c(s2)CCCC3)cc1`: 113%. As to `Cn1c(C#CC(C)(C)O)cc2ccccc21`, the activity remaining (% of control) is 106%. For `COc1ccc(-n2nc3c(c2NC(=O)Cc2ccccc2)CSC3)cc1`, the activity remaining (% of control) was 73.5%.

With `Cn1c(SCC(=O)c2ccc(Cl)cc2)nc2c1c(=O)[nH]c(=O)n2C`, the activity remaining (% of control) was 112%. The result for `COc1ccc(C2CC(c3c(-c4ccccc4)c4cc(Br)ccc4[nH]c3=O)=NN2C(=O)c2ccncc2)cc1` (centres undefined) reads 97.8%; that for `O=C(Nc1cccc(-c2nc3ccccc3o2)c1)C1CCCCC1`, 79.6%; that for `COc1ccc(C2C(N3C(=O)c4cccc([N+](=O)[O-])c4C3=O)C(=O)N2c2ccc(C)c(C)c2)cc1OC` (centres undefined), 85.8%. The result for `CC(C)C(=O)N1c2ccccc2NC2=C(C(=O)CC(c3ccccc3)C2)C1c1ccc(F)cc1` (centres undefined) reads 63.6%; that for `O=C1c2ccccc2-c2onc3c(N4CCCC4)ccc1c23`, 60.4%; that for `O=C(Nc1nc2c(s1)C(=O)CCC2)c1ccccc1Cl`, 51.9%. The same measure for `O=C1C2C3C=CC(O3)C2C(=O)N1c1ccc(Br)cc1[N+](=O)[O-]` (centres undefined): 77.6%. Turning to `O=C1CC(Nc2ccc3ccccc3c2)C(=O)N1c1ccccc1` (centres undefined), the activity remaining (% of control) is 163%. The result for `O=C1NCCCC1C1=NC(CO)(CO)CO1` (centres undefined) reads 82.8%. The result for `COc1ccc(-c2nc3cc(C)ccc3o2)cc1N=Cc1cccc(OC)c1O` reads 160%; that for `CC(C)(C)c1ccc(C(=O)Nc2nnc(Cc3ccc(F)cc3)s2)cc1`, 75.1%; that for `COC(=O)C1=C(C)NC2=C(C(=O)CC(C)(C)C2)C1c1cccc(O)c1` (centres undefined), 58.1%. The result for `COC(=O)c1sc(-c2ccccc2)cc1NC(=O)c1ccc(S(=O)(=O)N2CCOCC2)cc1` reads 193%; that for `CCC(c1nnnn1C1CCCC1)N(Cc1cccs1)Cc1cc2cccc(C)c2[nH]c1=O` (centres undefined), 49.7% (active); that for `Cc1nc2sc3ccccc3c2s1`, 122%. Regarding `CCOC(=O)c1c(NC(=O)c2cccnc2)sc2c1CCCC2`, the activity remaining (% of control) is 131%. The result for `Cc1cc(O)c2c(=O)c(-c3csc(C)n3)c(C(F)(F)F)oc2c1` reads 130%; that for `Cc1cc(C)nc(NS(=O)(=O)c2ccc(NC(=O)c3ccc(F)cc3)cc2)n1`, 67.2%.

With `O=C(CC(=O)Nc1ccc2c(c1)Cc1cc([N+](=O)[O-])ccc1-2)Nc1ccc2c(c1)Cc1cc([N+](=O)[O-])ccc1-2`, the activity remaining (% of control) is 74%. `NC(=O)c1ccccc1NC(=O)COc1ccc([N+](=O)[O-])cc1`: the activity remaining (% of control) is 138%. The result for `COc1ccc(-c2csc(NC(=O)c3ccc(S(=O)(=O)N4CC(C)CC(C)C4)cc3)n2)cc1C` (centres undefined) reads 92.9%. As for `Cc1ccc[n+](CC(=O)c2ccc(Cl)cc2)c1C`, the activity remaining (% of control) is 57.4%. With `CC(=O)NCCN1C(=O)C(=O)/C(=C(/O)c2ccc(Cl)cc2)C1c1ccccc1F` (centres undefined), the activity remaining (% of control) is 108%. The same measure for `CC(C)(C)c1ccc(OCC(O)CN2CCN(c3ccccc3F)CC2)cc1` (centres undefined): 152%.

With `COC(=O)C1=C(C)Nc2nnnn2C1c1ccccc1` (centres undefined), the activity remaining (% of control) is 171%.

For `NC(=O)c1c(NC(=O)CCCCCN2C(=O)c3ccccc3C2=O)sc2c1CCC2`, the activity remaining (% of control) was 140%.

`COc1ccc(C(=O)Nc2nc3c(ccc4ccccc43)s2)c(OC)c1`: the activity remaining (% of control) was 480%. The result for `CCCCOC(=O)C1=C(C)NC2=C(C(=O)CCC2)C1c1ccc(OCC)c(OC)c1` (centres undefined) reads 72.5%; that for `COc1cc(-c2nnc(SCC(=O)c3ccc(Cl)cc3)o2)cc(OC)c1OC`, 135%; that for `O=C(OCCN1C(=O)c2ccccc2C1=O)c1ccc([N+](=O)[O-])cc1`, 90.6%. The same measure for `O=C(Nc1nnc(CCS(=O)(=O)c2ccc3ccccc3c2)s1)c1ccc(F)cc1`: 64.8%; for `N#Cc1c(/N=C/N2CCCC2)oc(-c2ccccc2)c1-c1ccccc1`: 41.5% (active). Take `Fc1ccc(-c2ccc(-c3nn4c(-c5ccco5)nnc4s3)o2)cc1`: the activity remaining (% of control) was 49.1% (active). The result for `Cc1cc(=O)oc2cc(OC(=O)c3ccc([N+](=O)[O-])cc3Cl)ccc12` reads 479%; that for `CCOC(=O)C(C(=O)OCC)n1ccc(=O)[nH]c1=O`, 71.2%.

For the origin of these results see PubChem BioAssay AID436 (Emory University Molecular Libraries Screening Center, 2006).
